This passage reports outcome and AC50 results from PubChem BioAssay (EPA / NIEHS).

Several values for one entry are separate records, joined by “and”; a condition that tells them apart may be missing. Identical values can stand only once. A structure can be active in one record and inactive in another. Activity calls are given as the source filed them. How the source made its calls: active means hit-call score of the fitted dose curve at least 0.9, where 1 is the maximum; inactive means score below 0.9.

For orientation: AC50 means the concentration giving half of the maximal activity seen.

Chain of Cytochrome P450 3A7 (Homo sapiens) (P24462 whole entry, looked up): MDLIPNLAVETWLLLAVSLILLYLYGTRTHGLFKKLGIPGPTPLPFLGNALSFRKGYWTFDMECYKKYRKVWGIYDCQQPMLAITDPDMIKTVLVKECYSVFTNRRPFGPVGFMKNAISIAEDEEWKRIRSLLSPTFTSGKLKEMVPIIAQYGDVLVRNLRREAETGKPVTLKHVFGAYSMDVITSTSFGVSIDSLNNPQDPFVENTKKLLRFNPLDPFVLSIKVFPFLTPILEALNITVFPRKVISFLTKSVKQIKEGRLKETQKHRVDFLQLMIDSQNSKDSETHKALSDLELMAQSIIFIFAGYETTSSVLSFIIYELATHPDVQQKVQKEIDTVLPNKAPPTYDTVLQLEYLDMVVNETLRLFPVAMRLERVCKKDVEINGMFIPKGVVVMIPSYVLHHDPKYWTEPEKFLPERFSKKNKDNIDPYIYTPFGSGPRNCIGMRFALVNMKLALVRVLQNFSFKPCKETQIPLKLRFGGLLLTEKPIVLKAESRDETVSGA

Read-out in one assay: Ezrin (EZR), EZR (gene 7430)
As to the kind of experiment: LTEA_HepaRG_EZR: Life Technologies and Expression Analysis (LTEA) Assay for Ezrin (EZR) using HepaRG (AID 2283491). To be noted: mRNA level, 48 h; actives raise or lower the signal. An outline of the steps:
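Read-out is EZR transcript level by qRT-PCR, normalized to three housekeeping genes and fitted bidirectionally against the DMSO control. Human HepaRG cells received test chemicals for 48 h at eight half-log concentrations up to 100 uM in 0.5% DMSO.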
As to `COC(=O)c1ccc(C(=O)OC)cc1`, the outcome was inactive.
On to `CC/C(=C(\c1ccccc1)c1ccc(OCCN(C)C)cc1)c1ccccc1`, for which the AC50 was 81.4 µM (active) and 50 µM (active).
For the compound `C#C[C@]1(O)CC[C@H]2[C@@H]3CCc4cc(O)ccc4[C@H]3CC[C@@]21C`, the result was inactive.
The same measure, in the same setting: in the case of `C[C@]12CC[C@@H]3c4ccc(O)cc4CC[C@H]3[C@@H]1CC[C@@H]2O` it was “inactive”; in that of `C=C(C)C(N)=O`, “inactive”; in that of `CCCCOCCOCCO`, “inactive”.
On to `O=C(c1ccc(OCCN2CCCCC2)cc1)c1c(-c2ccc(O)cc2)sc2cc(O)ccc12`, for which the AC50 was 50 µM (active).

Read-out in the next assay: Cytochrome P450 3A7 (Homo sapiens) (UniProt P24462)
As to the kind of experiment: LTEA_HepaRG_CYP3A7: Life Technologies and Expression Analysis (LTEA) Assay for CYP3A7 using HepaRG (AID 2283492). To be noted: mRNA level, 48 h; actives raise or lower the signal. An outline of the steps: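 CYP3A7 transcript levels were read by TaqMan qRT-PCR on Fluidigm arrays after 48 h chemical exposure of human HepaRG cells, with housekeeping-gene normalisation. Eight half-log concentrations up to 100 uM in 0.5% DMSO were tested in duplicate.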
As for `COC(=O)c1ccc(C(=O)OC)cc1`, the outcome was inactive.
Same read-out and setting: the result for `CC/C(=C(\c1ccccc1)c1ccc(OCCN(C)C)cc1)c1ccccc1` reads “inactive”; that for `C#C[C@]1(O)CC[C@H]2[C@@H]3CCc4cc(O)ccc4[C@H]3CC[C@@]21C`, “inactive”.
The same measure, in the same setting: the result for `C=C(C)C(N)=O` reads “inactive”; that for `CCCCOCCOCCO`, “inactive”; that for `O=C(c1ccc(OCCN2CCCCC2)cc1)c1c(-c2ccc(O)cc2)sc2cc(O)ccc12`, “inactive”.

Read-out in the next assay: CYP3A5 (gene 1577)
In words: LTEA_HepaRG_CYP3A5: Life Technologies and Expression Analysis (LTEA) Assay for CYP3A5 using HepaRG (AID 2283493). To be noted: mRNA level, 48 h; actives raise or lower the signal. An outline of the steps: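 mRNA levels were quantified by qRT-PCR on Fluidigm arrays and normalized to three housekeeping genes. Differentiated HepaRG cells received 48 h exposure (top 100 uM, half-log steps, 0.5% DMSO vehicle, duplicate); bidirectional fitting versus DMSO.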
`COC(=O)c1ccc(C(=O)OC)cc1`: the call was inactive.
With `CC/C(=C(\c1ccccc1)c1ccc(OCCN(C)C)cc1)c1ccccc1`, the AC50 was 86.7 µM (active) and the result was inactive.
In the case of `C#C[C@]1(O)CC[C@H]2[C@@H]3CCc4cc(O)ccc4[C@H]3CC[C@@]21C`, the outcome was inactive.
For `C[C@]12CC[C@@H]3c4ccc(O)cc4CC[C@H]3[C@@H]1CC[C@@H]2O`, the AC50 was 50 µM (active).
As for `C=C(C)C(N)=O`, the result was inactive.
The same measure, in the same setting: in the case of `CCCCOCCOCCO` it was “inactive”.
Turning to `O=C(c1ccc(OCCN2CCCCC2)cc1)c1c(-c2ccc(O)cc2)sc2cc(O)ccc12`, the AC50 is 41.4 µM (active).

Read-out in a further assay: Fatty Acid-Binding Protein 1 (FABP1), FABP1 (gene 2168)
In words: LTEA_HepaRG_FABP1: Life Technologies and Expression Analysis (LTEA) Assay for Fatty Acid-Binding Protein 1 (FABP1) using HepaRG (AID 2283494). To be noted: mRNA level, 48 h; actives raise or lower the signal. An outline of the steps:
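qRT-PCR readout of FABP1 transcript (normalized to three housekeeping genes) after 48 h chemical exposure of HepaRG cells; eight concentrations, half-log steps, max 100 uM, 0.5% DMSO vehicle; gain or loss fitted relative to DMSO baseline.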
For `COC(=O)c1ccc(C(=O)OC)cc1`, the outcome was inactive.
For `CC/C(=C(\c1ccccc1)c1ccc(OCCN(C)C)cc1)c1ccccc1`, the AC50 was 60 µM (active) and 70.9 µM (active).
With `C#C[C@]1(O)CC[C@H]2[C@@H]3CCc4cc(O)ccc4[C@H]3CC[C@@]21C`, the result was inactive.
As for `C[C@]12CC[C@@H]3c4ccc(O)cc4CC[C@H]3[C@@H]1CC[C@@H]2O`, the AC50 was 29 µM (active).
`C=C(C)C(N)=O`: the compound was called inactive.
The same measure, in the same setting: the result for `CCCCOCCOCCO` reads “inactive”.
For the compound `O=C(c1ccc(OCCN2CCCCC2)cc1)c1c(-c2ccc(O)cc2)sc2cc(O)ccc12`, the AC50 was 50 µM (active).

Read-out in a further assay: Cytochrome P450 4A22 (Homo sapiens) (UniProt Q5TCH4)
In words: LTEA_HepaRG_CYP4A22: Life Technologies and Expression Analysis (LTEA) Assay for Cytochrome P450 4A22 (CYP4A22) using HepaRG (AID 2283495). Particulars: mRNA level, 48 h; actives raise or lower the signal. An outline of the steps:
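HepaRG, 48 h post-plating -> serum-free induction medium; dosed 48 h, duplicate, 8 conc. (100 uM top, half-log), 0.5% DMSO. Readout: CYP4A22 mRNA by qRT-PCR, ACTB/GAPDH/POLR2A normalization; gain/loss fit relative to DMSO.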
For `COC(=O)c1ccc(C(=O)OC)cc1`, the call was inactive.
In the case of `CC/C(=C(\c1ccccc1)c1ccc(OCCN(C)C)cc1)c1ccccc1`, the AC50 is 14.5 µM (active) and 20.7 µM (active).
Regarding `C#C[C@]1(O)CC[C@H]2[C@@H]3CCc4cc(O)ccc4[C@H]3CC[C@@]21C`, the call was inactive.
As for `C[C@]12CC[C@@H]3c4ccc(O)cc4CC[C@H]3[C@@H]1CC[C@@H]2O`, the AC50 was 50 µM (active).
On to `C=C(C)C(N)=O`, for which the compound was classed as inactive.
Still for that read-out and setting: in the case of `CCCCOCCOCCO` it was “inactive”; in that of `O=C(c1ccc(OCCN2CCCCC2)cc1)c1c(-c2ccc(O)cc2)sc2cc(O)ccc12`, “inactive”.

Read-out in the next assay: Cytochrome P450 7A1 (Homo sapiens) (UniProt P22680)
As to the kind of experiment: LTEA_HepaRG_CYP7A1: Life Technologies and Expression Analysis (LTEA) Assay for Cytochrome P450 7A1 (CYP7A1) using HepaRG (AID 2283496). To be noted: mRNA level, 48 h; actives raise or lower the signal. An outline of the steps:
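HepaRG, 48 h exposure, 8-pt half-log series from 100 uM, 0.5% DMSO vehicle, duplicates. Readout: TaqMan qRT-PCR mRNA vs three housekeeping genes; bidirectional curve fit against DMSO baseline.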
Consider `COC(=O)c1ccc(C(=O)OC)cc1`, for which the outcome was inactive.
As to `CC/C(=C(\c1ccccc1)c1ccc(OCCN(C)C)cc1)c1ccccc1`, the compound was classed as inactive.
On the same count and under the same terms, in the case of `C#C[C@]1(O)CC[C@H]2[C@@H]3CCc4cc(O)ccc4[C@H]3CC[C@@]21C` it was “inactive”; in that of `C[C@]12CC[C@@H]3c4ccc(O)cc4CC[C@H]3[C@@H]1CC[C@@H]2O`, “inactive”; in that of `C=C(C)C(N)=O`, “inactive”.
Consider `CCCCOCCOCCO`, for which the call was inactive.
Consider `O=C(c1ccc(OCCN2CCCCC2)cc1)c1c(-c2ccc(O)cc2)sc2cc(O)ccc12`, for which the call was inactive.

Read-out in a further assay: Glutathione S-Transferase (GSTA2), GSTA2 (gene 2939)
In words: LTEA_HepaRG_GSTA2: Life Technologies and Expression Analysis (LTEA) Assay for Glutathione S-Transferase (GSTA2) using HepaRG (AID 2283497). Particulars: mRNA level, 48 h; actives raise or lower the signal. An outline of the steps: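 qRT-PCR readout of GSTA2 transcript, normalized to three housekeeping genes, fitted bidirectionally against 0.5% DMSO baseline. Differentiated HepaRG cells received compound for 48 h at 8 concentrations (top 100 uM, half-log steps).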
In the case of `COC(=O)c1ccc(C(=O)OC)cc1`, the compound was classed as inactive.
Take `CC/C(=C(\c1ccccc1)c1ccc(OCCN(C)C)cc1)c1ccccc1`: the half-maximal activity concentration (AC50) is 70.2 µM (active) and the result was inactive.
On to `C#C[C@]1(O)CC[C@H]2[C@@H]3CCc4cc(O)ccc4[C@H]3CC[C@@]21C`, for which the compound was classed as inactive.
Still for that read-out and setting: in the case of `C[C@]12CC[C@@H]3c4ccc(O)cc4CC[C@H]3[C@@H]1CC[C@@H]2O` it was “inactive”; in that of `C=C(C)C(N)=O`, “inactive”.
Same read-out and setting: the result for `CCCCOCCOCCO` reads “inactive”.
As for `O=C(c1ccc(OCCN2CCCCC2)cc1)c1c(-c2ccc(O)cc2)sc2cc(O)ccc12`, the AC50 is 69.1 µM (active).

Read-out in the next assay: Glutamate-cysteine ligase catalytic (GCLC), GCLC (gene 2729)
In words: LTEA_HepaRG_GCLC: Life Technologies and Expression Analysis (LTEA) Assay for Glutamate-cysteine ligase catalytic (GCLC) using HepaRG (AID 2283498). Particulars: mRNA level, 48 h; actives raise or lower the signal. An outline of the steps: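 HepaRG, 48 h exposure, 8-pt half-log series from 100 uM, 0.5% DMSO vehicle; TaqMan qRT-PCR for GCLC mRNA, housekeeping-normalized; bidirectional curve fit vs DMSO baseline.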
With `COC(=O)c1ccc(C(=O)OC)cc1`, the result was inactive.
On the same count and under the same terms, in the case of `CC/C(=C(\c1ccccc1)c1ccc(OCCN(C)C)cc1)c1ccccc1` it was “inactive”; in that of `C#C[C@]1(O)CC[C@H]2[C@@H]3CCc4cc(O)ccc4[C@H]3CC[C@@]21C`, “inactive”; in that of `C[C@]12CC[C@@H]3c4ccc(O)cc4CC[C@H]3[C@@H]1CC[C@@H]2O`, “inactive”.
Regarding `C=C(C)C(N)=O`, the compound was classed as inactive.
Still for that read-out and setting: the result for `CCCCOCCOCCO` reads “inactive”.
On the same count and under the same terms, in the case of `O=C(c1ccc(OCCN2CCCCC2)cc1)c1c(-c2ccc(O)cc2)sc2cc(O)ccc12` it was “inactive”.

Read-out in another assay: growth arrest and DNA damage 45 (GADD45G), GADD45G (gene 10912)
As to the kind of experiment: LTEA_HepaRG_GADD45G: Life Technologies and Expression Analysis (LTEA) Assay for growth arrest and DNA damage 45 (GADD45G) using HepaRG (AID 2283499). To be noted: mRNA level, 48 h; actives raise or lower the signal. An outline of the steps: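 HepaRG, 48 h exposure, top 100 uM, half-log 8-point series, 0.5% DMSO vehicle, duplicates. Readout: GADD45G transcript by qRT-PCR (Fluidigm array), housekeeping-normalised (ACTB/GAPDH/POLR2A). Bidirectional curve fit vs DMSO baseline.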
On to `COC(=O)c1ccc(C(=O)OC)cc1`, for which the compound was called inactive.
For `CC/C(=C(\c1ccccc1)c1ccc(OCCN(C)C)cc1)c1ccccc1`, the AC50 was 90.5 µM (active) and the call was inactive.
For the compound `C#C[C@]1(O)CC[C@H]2[C@@H]3CCc4cc(O)ccc4[C@H]3CC[C@@]21C`, the result was inactive.
Still for that read-out and setting: the result for `C[C@]12CC[C@@H]3c4ccc(O)cc4CC[C@H]3[C@@H]1CC[C@@H]2O` reads “inactive”; that for `C=C(C)C(N)=O`, “inactive”; that for `CCCCOCCOCCO`, “inactive”.
Still for that read-out and setting: the result for `O=C(c1ccc(OCCN2CCCCC2)cc1)c1c(-c2ccc(O)cc2)sc2cc(O)ccc12` reads “inactive”.
